Assay results reported in PubChem BioAssay.
“And” between values parts separate entries of the source, which are not always exact repeats. Identical values can stand only once. The source made the active and inactive calls.

What was measured:
Albumin (Bos taurus) = Albumin (Bos taurus) (UniProt P02769); experiment: bovine serum albumin binders on microarray, profiling panel, artefact control for SMM control protein annotation, biochemical, small-molecule microarray, Alexa647 label, 635/667 nm fluorescence (AID 1118); settings: BSA-A647 binding, fluorescence 635 nm, higher = more signal;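 further: score merges 667 nm emission intensity and signal-to-noise per printed compound spot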
Albumin (Bos taurus), sequence (P02769 whole entry, looked up): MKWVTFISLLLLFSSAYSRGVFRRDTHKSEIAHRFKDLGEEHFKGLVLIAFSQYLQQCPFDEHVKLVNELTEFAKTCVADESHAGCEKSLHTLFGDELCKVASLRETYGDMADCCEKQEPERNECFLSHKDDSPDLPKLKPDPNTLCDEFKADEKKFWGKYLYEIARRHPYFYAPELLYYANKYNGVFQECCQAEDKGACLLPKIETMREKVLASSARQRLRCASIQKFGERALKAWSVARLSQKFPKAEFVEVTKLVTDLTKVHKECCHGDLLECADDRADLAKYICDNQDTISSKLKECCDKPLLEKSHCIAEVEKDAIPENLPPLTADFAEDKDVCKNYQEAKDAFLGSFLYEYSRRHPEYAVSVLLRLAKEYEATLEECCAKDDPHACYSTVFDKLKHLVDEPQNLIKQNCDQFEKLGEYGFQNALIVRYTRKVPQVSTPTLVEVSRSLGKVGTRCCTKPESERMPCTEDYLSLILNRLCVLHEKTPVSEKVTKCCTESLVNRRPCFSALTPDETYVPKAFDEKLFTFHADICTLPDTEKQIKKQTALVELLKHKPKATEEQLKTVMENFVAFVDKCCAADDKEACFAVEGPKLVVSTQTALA

[1] = small-molecule microarray binders of probe aXIP, primary screen, biochemical, NeuroSMM set, 635/667 nm fluorescence (AID 1119); settings: higher = more signal, called active from +8 up or from −8 down;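 further: probe is the protein aXip251-270 applied at 1 µg/mL to compound-printed slides; binding of probe to printed compounds measured as 667 nm fluorescence plus signal to noise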
[2] = small-molecule binders of probe aNOTCH3, primary screen, biochemical, small-molecule microarray, 635/667 nm fluorescence (AID 1120); settings: higher = more signal;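 further: probe is a biotin-tagged antibody raised against NOTCH3 rather than NOTCH3 protein; score merges spot fluorescence near 667 nm with spot signal to noise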
[3] = small-molecule binders of probe aNOTCH2, primary screen, biochemical, small-molecule microarray, 635/667 nm fluorescence (AID 1121); settings: higher = more signal;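 further: score merges feature fluorescence read at 667 nm with its signal to noise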
[4] = target: Carbonic anhydrase 2 (Homo sapiens) (UniProt P00918); experiment: CAII small-molecule binders, profiling panel, biochemical, small-molecule microarray, Alexa647-labelled CAII (AID 1122); settings: CAII-A647 binding fluorescence, higher = more signal
[5] = COS7 lysate on small-molecule microarray, probe aHis, 635 nm (AID 1123); settings: COS7 cell lysate, fluorescence, higher = more signal;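 further: z-score combines 667nm fluorescence intensity with signal-to-noise per printed compound spot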
[6] = compound binding in COS7 lysate, probe aLAP1, primary screen, cell lysate, small-molecule microarray (AID 1124); settings: probe aLAP1, fluorescence, higher = more signal;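 further: lysate comes from COS7 cells expressing LAP1 and is applied at 0.3 µg/mL; score merges spot fluorescence near 667 nm with signal-to-noise over triplicate slides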
Sam68 (KHDRBS1) = experiment: Sam68 small-molecule binders, primary screen, biochemical, small-molecule microarray, 635 nm fluorescence (AID 1125); settings: small-molecule microarray binding, higher = more signal;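 further: score merges 667 nm channel intensity with signal to noise over triplicate slides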
[7] = test system: Chordin-like protein 2 (CHRDL2); experiment: CHRDL2 small-molecule binders, primary screen, biochemical, small-molecule microarray, 635 nm fluorescence (AID 1126); settings: small-molecule microarray binding, fluorescence 635 nm; higher = more signal;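 further: printed compound slides probed with Chrdl2 protein at 4 µg/mL for 1 h at 4 C; score merges 667 nm emission intensity with signal to noise over three replicate slides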
[8] = target: Concanavalin-A (Canavalia ensiformis) (UniProt P02866); experiment: ConA small-molecule binders, primary screen, artefact control for SMM control protein annotation, biochemical, small-molecule microarray, Alexa647 label, 635 nm (AID 1127); settings: ConA-A647 binding fluorescence, higher = more signal;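 further: z combines 667 nm emission intensity with signal-to-noise across three replicate slides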
Concanavalin-A (Canavalia ensiformis), sequence (P02866 whole entry, looked up): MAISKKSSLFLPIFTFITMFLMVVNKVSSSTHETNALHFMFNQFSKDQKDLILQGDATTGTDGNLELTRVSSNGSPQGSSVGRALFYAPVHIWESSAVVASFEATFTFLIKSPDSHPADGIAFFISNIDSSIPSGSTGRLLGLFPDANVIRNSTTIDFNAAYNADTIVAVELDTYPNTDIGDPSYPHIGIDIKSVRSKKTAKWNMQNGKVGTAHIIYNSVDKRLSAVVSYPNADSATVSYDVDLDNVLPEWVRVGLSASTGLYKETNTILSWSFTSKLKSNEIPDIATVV

SMILES	composite z-score (Albumin (Bos taurus))	composite Z-score [1]	composite z-score [2]	composite z-score [3]	composite z-score [4]	composite z-score [5]	composite z-score [6]	composite z-score (Sam68 (KHDRBS1))	composite z-score [7]	composite z-score [8]
C=CCN(CCCC)C(=O)C1N(c2c(Cl)cccc2CO)C(=O)C2C(C(=O)O)C3C=CC21O3 (stereo not given)	-0.817 and -0.128	-0.533 (inactive) and 0.273 (inactive)	-0.408 and 0.539	-0.173 and 0.608	-0.748 and 0.955	-0.455 and 1.89	-0.111 and -0.125	-0.818 and -1	-1.4 and -1.99	-1.69 and -2.68
C[C@@H]1CC[C@@H](C(=O)O)N[C@H]1c1ccc(-c2ccco2)cc1	0.0852	-0.122 (inactive)	0.0458	-0.16	0.812	0.01	-0.103	0.108	1.1	0.529
C[C@@H](ON=C1[C@H]2CCn3c(=O)n(-c4ccccc4)c(=O)n3[C@H]2[C@H](O)[C@@H]2O[C@H]12)c1cn([C@H](CO)Cc2ccccc2)nn1	0.0073	0.116 (inactive)	-0.216	-0.17	-0.0324	0.392	0.012	0.209	0.353	0.349
CCOC(=O)C[C@H]1[C@H](OC(=O)c2ccccc2-c2ccccc2)[C@@H](NC(=O)c2ccccc2)c2cc(OCCCO)ccc2N1C(=O)c1ccc2ccccc2n1	0.369 and 0.645	0.095 (inactive) and 0.291 (inactive)	0.0223 and 0.228	-0.0073 and -0.0357	0.348 and 0.0749	0.25 and 0.958	0.0741 and 0.356	0.443 and 1.2	0.243 and 0.175	0.436 and 1.04
CCOC(=O)c1ccc(NC(=O)O[C@H]2[C@H](OC(=O)Nc3ccccc3)[C@@H](OC(=O)Nc3ccccc3)[C@@H](OC)O[C@@H]2CO)cc1	0.905 and 0.893	1.09 (inactive) and 0.682 (inactive)	0.228 and 0.318	0.0149 and -0.0131	0.527 and 0.688	2.63 and 1.91	0.336 and 0.278	1.31	-0.193 and -0.279	1.23 and 1.17
COC(=O)CC=C[C@@H](C)[C@@H](CO)NS(=O)(=O)c1ccc(C)cc1	0.0833 and -0.252	0.105 (inactive) and 0.309 (inactive)	-0.0391 and 0.111	-0.0703 and -0.14	-0.121 and 0.0581	-0.114 and 0.0271	-0.144 and -0.481	-0.182 and 0.567	0.696 and 1.03	-0.213 and -0.52
C[C@@H]1CC[C@H]2C(=O)O[C@H](CN=[N+]=[N-])CN2[C@H]1c1ccc(Br)cc1	-0.507 and 0.491	0.142 (inactive) and 0.753 (inactive)	-0.125 and -0.197	-0.245 and -0.0569	-0.188 and -0.223	-0.0295 and -0.382	0.268 and -0.329	-0.167 and 0.113	0.735 and 0.382	-0.726 and 0.0516
CC(CO)N1C(=O)[C@@H]2C3C(=O)OCCC=C[C@H]3OC23C=CCN(c2ccc4ccccc4c2)C(=O)[C@@H]13 (stereo not given in full)	-0.452 and 0.947	-0.862 (inactive) and 0.322 (inactive)	-0.1 and -0.498	-0.14 and -0.299	0.838 and 0.84	0.506 and 0.368	0.697 and 0.476	0.31 and -0.264	-0.937 and -1.09	0.0026 and -0.279
C=CCN1C(=O)[C@]2(O[C@H](CCn3cc(CCO)nn3)[C@@H]([Si](C)(C)c3ccc(OC)cc3)[C@@H]2C)c2cc(N3C(=O)c4cccc5cccc3c45)ccc21	0.558 and 0.668	0.729 (inactive) and 0.573 (inactive)	0.0522 and 0.0259	-0.106 and -0.162	0.227 and 0.417	1.88 and 0.772	0.163 and -0.46	1.2 and 0.787	0.431 and 0.191	1.08 and 1.06
CC(C)CCN1CCc2nc(-c3ccccc3)c3c(c2C1)CO[C@@H](C)C3	0.69	-0.835 (inactive)	-0.0362	-0.16	0.15	0.463	-0.616	1.06	0.656	0.263
CCOC(=O)CCN1C(=O)[C@H]2[C@H]3[C@H](O)[C@H](O)CC(=NNC(=O)OCC)[C@@H]3CC[C@H]2C1=O	0.357	-0.436 (inactive)	0.229	-0.0131	-0.249	0.043	0.127	0.739	-0.0855	0.0804
C=CCN(C(=O)C(c1cccs1)N(C(=O)/C=C\C(=O)O)c1ccc(CCO)cc1)C(C)(C)C (stereo not given)	0.779 and 0.432	-0.374 (inactive) and -0.419 (inactive)	-0.312 and -0.448	-0.0708 and -0.0924	0.663 and 0.867	2.45 and 2.51	0.904 and 1.16	-0.847 and -1.43	-1.74 and -2.91	-0.941 and -0.744
C=CCN(CCCC)C(=O)C1N(c2ccc(CCO)cc2)C(=O)C2C(C(=O)O)C3C=CC21O3 (stereo not given)	-0.196 and -1.75	-0.708 (inactive) and -0.319 (inactive)	-0.454 and -0.477	0.0039 and -0.14	0.809 and 0.91	0.253	-1.05 and -0.525	-1.48 and -0.741	-3.26 and -3.79	-1.74 and -2.64
CCCNC(=O)OC[C@H]1O[C@H](CCON=C(C)CCC(=O)OC[C@H]2O[C@H](C#Cc3ccccc3)C=C[C@@H]2Oc2ccc(C)cc2)C=C[C@@H]1Oc1ccc(OC)cc1	-0.22	0.212 (inactive)	-0.158	-0.141	-0.29	-0.324	-0.141	-1.22	-0.288	0.154
C=C[C@@H](C)[C@@H](O)c1ccc(OCCO)cc1	-0.342 and 0.259	0.142 (inactive) and -0.0636 (inactive)	-0.701 and -0.608	-0.153 and -0.199	0.8 and 0.731	-0.217 and -0.451	-0.262 and -0.524	-0.97 and -0.832	-3.22 and -2.09	-1.86 and -0.87
C[N+](C)(C)CCCCNC(=O)[C@H]1C[C@H]2C(=O)N[C@@H](CCCC[N+](C)(C)C)C(=O)N2[C@H]1c1ccc(O)cc1	-0.839 and -1.32	0.472 (inactive) and 2.29 (inactive)	-0.0947 and 0.0311	-0.14 and -0.108	0.257 and 0.0659	0.385 and 0.233	-0.126 and -0.102	1.32 and 0.681	1.5 and 1.48	1.16 and -0.33
